According to PubChem BioAssay (NCATS):
Results filed as inconclusive are left out. The source made the active and inactive calls. Calls follow the shape of the dose curve; as a rule, active = well fitted curve in the direction sought with a large enough effect; inconclusive = small, poorly fitted or top-dose-only effect, or another doubt; inactive = no such curve, though single readings can be large; an effect the other way counts as inactive or inconclusive.

Tests used:
[1] = HEK293 24hr Apoptosis Induction qHTS against the NCATS CANVASS Library (AID 1347359)
Procedure, shortened: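 HEK293 cells (500/well, DMEM + 10% FBS) were exposed to compounds in an 11-point series for 24 hours at 37 degrees C, then caspase-3/7 activity was read by Caspase-Glo DEVD luciferase luminescence after 15 min.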

[2] = HPAF-II 18hr Apoptosis Induction qHTS against the NCATS CANVASS Library (AID 1347360)
Procedure, shortened: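 Caspase-Glo 3/7 luminescence (DEVD substrate) after 15 min RT; HPAF-II, 500 cells/well, 18 h compound exposure at 37 degrees C, qHTS series; doxorubicin control 0.1nM - 4uM.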

[3] = HEK293 12hr Apoptosis Induction qHTS against the NCATS CANVASS Library (AID 1347361)
Procedure, shortened: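 500 HEK293 cells/well; cpds pin-transferred, 11-pt conc series; 12 h, 37 degrees C/5% CO2; Caspase-Glo 3/7 added, 15 min RT dark; luminescence.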

[4] = test system: NAD(P)H diaphorase (Clostridium kluyveri); experiment: Diaphorse counterscreen qHTS: Assay Interference Panel against the NCATS CANVASS Library (AID 1347362)
Procedure, shortened: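 Clostridium kluyveri diaphorase in PBS with 0.01% Tween-20 was preincubated 15 min at room temperature in the dark with compounds (11-point series). Resorufin fluorescence (ex 525/20, em 598/25) was read 5 min after adding resazurin/NADH.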

[5] = molecular target: Luciferin 4-monooxygenase (Photinus pyralis) (UniProt P08659); experiment: Firefly luciferase counterscreen qHTS: Assay Interference Panel against the NCATS CANVASS Library (AID 1347363)
Chain of Luciferin 4-monooxygenase (Photinus pyralis) (P08659 whole entry, looked up): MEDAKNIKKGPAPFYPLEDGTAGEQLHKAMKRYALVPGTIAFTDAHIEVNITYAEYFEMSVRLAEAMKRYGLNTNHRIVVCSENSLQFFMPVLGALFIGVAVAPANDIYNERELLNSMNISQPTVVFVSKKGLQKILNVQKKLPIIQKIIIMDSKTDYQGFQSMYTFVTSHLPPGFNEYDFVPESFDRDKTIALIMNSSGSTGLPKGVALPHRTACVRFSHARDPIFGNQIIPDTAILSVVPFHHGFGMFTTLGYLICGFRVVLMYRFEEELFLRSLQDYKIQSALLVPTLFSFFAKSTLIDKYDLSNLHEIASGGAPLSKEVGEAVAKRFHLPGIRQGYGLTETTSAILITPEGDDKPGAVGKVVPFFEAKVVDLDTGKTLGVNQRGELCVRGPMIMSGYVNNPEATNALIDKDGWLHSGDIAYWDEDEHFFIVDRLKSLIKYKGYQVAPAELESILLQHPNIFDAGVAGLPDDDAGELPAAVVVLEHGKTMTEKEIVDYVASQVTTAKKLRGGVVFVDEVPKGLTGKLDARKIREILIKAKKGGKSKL
Procedure, shortened: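 Purified P. pyralis luciferase was added to compounds (11-point series) preincubated 15 min at room temperature with substrate containing 0.013 mM D-luciferin and 0.013 mM ATP; luminescence was read after 5 min.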

[6] = KB-8-5-11 Cancer Cell Toxicity qHTS against the NCATS CANVASS Library (AID 1347364); also: nearly all actives have a fitted effect of over 75% in size
Procedure, shortened: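 Viability read as CellTiter-Glo luminescence after 72 h at 37 °C, 5% CO2. 11-point compound series on 500 KB-8-5-11 cells/well in DMEM/10% FBS. Follow-up plating included 1 uM tariquidar in the medium.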

[7] = KB-3-1 Cancer Cell Toxicity qHTS against the NCATS CANVASS Library (AID 1347366); also: nearly all actives have a fitted effect of over 75% in size
Procedure, shortened: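 500 KB-3-1 cells/well; compounds pin-transferred, 11-pnt series; 72 hr, 37C/5% CO2; CellTiter-Glo, 10 min RT; luminescence read-out.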

[8] = qHTS for ATAD5 Agonist screened against the NCATS CANVASS Library (AID 1347367)
Procedure, shortened: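 Luminescence read-out: ATAD5-driven luciferase in stably transfected HEK 293T cells, which rises post-transcriptionally with DNA damage. Cells were exposed 16hr at 37C to test compound; a CellTiter-Fluor fluorescence read (1hr) measured viability first.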

[9] = MCF7 Cancer Cell Toxicity qHTS against the NCATS CANVASS Library (AID 1347369)
Procedure, shortened: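 Luminescent ATP signal (CellTiterGlo) served as the cytotoxicity read-out after MCF7 breast cancer cells had been incubated 72 hr at 37C with natural products in an 11-point titration.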

[10] = qHTS for ATAD5 Antagonist screened against the NCATS CANVASS Library (AID 1347370);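 also: HEK293T cells carrying an ATAD5 luciferase reporter co-treated with 10 µM 5-fluorouridine; nearly all actives have a fitted effect of over 65% in size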
Procedure, shortened: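 Compounds (11-point) co-dosed with 10 µM 5-FUrd for 16 h at 37 °C onto HEK293T-ATAD5 luciferase reporter cells. Viability measured by CellTiter-Fluor fluorescence, then ATAD5 reporter signal by luminescence.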

[11] = J3T Cancer Cell Toxicity qHTS against the NCATS CANVASS Library (AID 1347371);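 also: J3T is a canine glioma cancer cell line seeded at 500 cells per well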
Procedure, shortened: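 Cytotoxicity read as CellTiterGlo ATP luminescence after 72 h incubation (37C, 5% CO2) of J3T canine glioma cells (500/well) with an 11-point compound series.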

[12] = molecular target: Nuclear receptor subfamily 1 group I member 3 (Homo sapiens) (UniProt Q14994); experiment: qHTS for Constitutive Androstane Receptor (CAR) Antagonist screened against the NCATS CANVASS Library (AID 1347372);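 also: cells stimulated with 50 nM CITCO agonist so inhibition reflects antagonism; luciferase from CYP2B6 promoter reporter driven by hCAR in HepG2 cells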
Chain of Nuclear receptor subfamily 1 group I member 3 (Homo sapiens) (Q14994 whole entry, looked up): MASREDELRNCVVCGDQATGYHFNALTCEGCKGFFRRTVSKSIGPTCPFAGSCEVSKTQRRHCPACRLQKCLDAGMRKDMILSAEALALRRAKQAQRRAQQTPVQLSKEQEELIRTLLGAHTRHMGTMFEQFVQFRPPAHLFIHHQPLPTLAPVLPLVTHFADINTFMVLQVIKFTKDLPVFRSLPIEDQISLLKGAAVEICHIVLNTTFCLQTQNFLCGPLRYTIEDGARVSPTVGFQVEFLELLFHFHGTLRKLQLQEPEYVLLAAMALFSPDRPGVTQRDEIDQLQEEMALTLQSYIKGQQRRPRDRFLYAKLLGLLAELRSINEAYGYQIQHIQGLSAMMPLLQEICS
Procedure, shortened: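 Cells were seeded and left 4hr to attach, then received compound at 11 concentrations and 50 nM CITCO. Following 24hr incubation, fluorescence viability and luciferase luminescence were read sequentially.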

[13] = molecular target: Nuclear receptor subfamily 1 group I member 3 (Homo sapiens) (UniProt Q14994); experiment: qHTS for Constitutive Androstane Receptor (CAR) Agonist screened against the NCATS CANVASS Library (AID 1347373);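 also: every well also contained 1.5 µM PK11195 alongside the test compound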
Procedure, shortened: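 Agonist mode with 1.5uM PK11195 present: compounds for 24hr on HepG2-hCAR-CYP2B6 cells. CellTiter-Fluor fluorescence (ex 405, em 540 nm) gives viability; ONE-Glo luminescence reports CAR activation.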

[14] = 10-beta competent E. coli microbial cell viability qHTS against the NCATS CANVASS Library (AID 1347376)
Procedure, shortened: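 Read-out: BacTiter-Glo ATP luminescence, taken 20 min after reagent addition. Beforehand, 10-beta competent E. coli at 0.2 OD had been incubated overnight at 37C with compounds at 11 concentrations.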

[15] = DH5-alpha competent E. coli microbial cell viability qHTS against the NCATS CANVASS Library (AID 1347377); conditions: BacTiter-Glo ATP luminescence, overnight; at 46.1 µM (top of the series)
Procedure, shortened: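 Bacterial viability as ATP-dependent luminescence (BacTiter-Glo), read after overnight 37 °C exposure of DH5-alpha competent E. coli to compounds in 11-point titration.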

[16] = qHTS for H2AX Agonists against the NCATS CANVASS Library (AID 1347378)
Procedure, shortened: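 TR-FRET readout (ex 320 nm, em 665/620 nm ratio) of phospho-H2AX (S139) in CHO-K1 lysates. Cells treated 3 hr at 37C with compound titration, 0.76% DMSO; lysis 30 min, antibody detection 24 hr at RT.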

[17] = qHTS for Inflammasome Signaling Inhibitors: IL-1-beta AlphaLISA screen against the NCATS CANVASS Library (AID 1347379); conditions: THP-1 LPS/ATP, IL-1B AlphaLISA secretion, 16 h; at 57.5 µM (top of the series);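 also: human THP-1 cells primed with LPS then triggered with ATP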
Procedure, shortened: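 Secreted IL-1B from human THP-1 cells quantified by AlphaLISA 16 hr after compound addition (final up to 57.5 uM). A 1 hr compound pretreatment preceded inflammasome activation with 250 ng/mL LPS plus 1.25 mM ATP (final).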

[18] = qHTS for Antimalaria activity screened against the NCATS CANVASS Library (AID 1347380);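 also: Plasmodium falciparum strain Dd2 asexual parasites grown in red blood cells; nearly all actives have a fitted effect of over 40% in size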
Procedure, shortened: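 SYBR Green fluorescence at 485/535 nm was read 18 hr after lysis. This followed a 72 hr incubation at 37C in 5% O2, 5% CO2 of Dd2-infected erythrocytes (0.3% parasitemia, 2.5% final hematocrit) with compounds titrated over 11 concentrations.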

[19] = Inflammasome Signaling qHTS Counterscreen: IL-1-beta AlphaLISA counterscreen against the NCATS CANVASS Library (AID 1347381);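 also: cell-free check with purified IL-1β in medium and no THP-1 cells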
Procedure, shortened: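 Purified IL-1-beta (4 pg/well) + compound, 11-pt conc. series; acceptor beads 6 ug/mL + biotin-Ab 0.6 nM final, 1 h RT; SA-donor 24 ug/ml final, 30 min dark RT; read ex 680/em 615.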

[20] = Cytotoxicity qHTS for assessment of Hepg2 cells membrane integrity screened against the NCATS CANVASS Library (AID 1347387)
Procedure, shortened: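 Membrane damage quantified as fluorescent LDH-release signal (ex 560, em 590 nm) in HepG2 cells treated 5 hr at 37C. qHTS format, 11 concentrations spanning 0.59 nM - 46 uM final, cells plated at 2000 per well the night before.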

Measured: outcome

COc1ccc2[nH]cc(CCNC(C)=O)c2c1
inactive: all assays above
